This passage reports INHIBITION results from ChEMBL document CHEMBL4513216, “Probing the Open Global Health Chemical Diversity Library for Multistage-Active Starting Points for Next-Generation Antimalarials” (ACS Infect Dis, 2020).

Out of some 65,000 compounds screened, about 2,100 (3.2%) showed an effect of 50% or more. The median lay at about -52%. The list comes from a sample in which strong results are over-represented; it also holds similar structures and randomly drawn compounds.

For the assay, the system named is Plasmodium falciparum. Nature of the assay: Screen against P. falciparum Asexual Blood Stage (ABS), at 5uM. Type of assay: functional, Dd2. The note with it: tested at 5 uM.
Regarding `CCCNCc1cc2c(C)cc(C)cc2n2c(=O)n(C)nc12`, the INHIBITION was -36.8%.
Consider `Nc1ccnc(-c2cc(NC3CCNCC3)nc3[nH]ccc23)c1`, for which the INHIBITION is on record as -29.8%.
In the case of `COCCN1C[C@@H]2CN(S(=O)(=O)c3cccs3)C[C@@H]2C1=O` it was -43.2%; in that of `N#CC(NC(=O)CCCOc1cccnc1)c1ccc(F)cc1F` (configuration not stated), -69.7%; in that of `Cc1cc(C)c2cc(CNCc3cccnc3)c3nn(C)c(=O)n3c2c1`, 31.5%.
In the case of `Cc1nc(CN2CCCC(CCc3c(F)cccc3F)C2)c[nH]1` (configuration not stated) it was 43.1%; in that of `CCC[C@@H]1CN(C(=O)c2conc2-c2ccccc2)C[C@H]1N(C)C`, 52.8%.
As to `NC(=O)C1CCN(c2nc3nccc(-c4ccncc4)c3c(=O)[nH]2)CC1`, the INHIBITION amounted to -23%.
For `O=C1OCCN1Cc1ncnn1Cc1c(F)cccc1Cl`, the INHIBITION is -76.9%.
For `c1cncc(-c2nccc(CN3CCCC3)n2)c1`, the INHIBITION is given as -151%.
With `CCCOC1CCCN(c2ccnc(C(=O)NCc3ccco3)c2)C1` (configuration not stated), the INHIBITION is reported as 64.2%.
`CCOCCN1CCC(C(=O)c2cc(F)ccc2F)CC1`: the INHIBITION is listed as 5.36%.
Take `CC(Cn1cccn1)NC(=O)N1CCN(Cc2ccsc2)CC1` (configuration not stated): the INHIBITION stood at -55.3%.
On to `Cc1ccnc(N2CCC(NCCOc3ccccc3)CC2)n1`, for which the INHIBITION is reported as 13.8%.
To `CCc1cnc(NC(=O)NC2CCN(C)CC2)s1` belongs -80.8%; to `Cc1noc(C)c1CN1CC[C@H]2OCC[C@@H](C(=O)NCC3CC3)[C@H]2C1`, -48.5%.
Regarding `Cc1cc(C)cc(N2CCN(C(=O)CCN3C[C@H]4CC[C@@H]3C4)CC2=O)c1`, the INHIBITION is 62.1%.
As to `Cn1nc(N2CCCC(C(=O)Nc3nc4ccccc4[nH]3)C2)ccc1=O` (configuration not stated), the INHIBITION stood at -105%.
For `Cc1nc(C)n(CC2CCCN(CC(=O)Nc3cc(C)on3)C2)n1` (configuration not stated), the INHIBITION is reported as 3.79%.
For the compound `Cc1cc(C2CCCN2C(=O)CN2C(=O)OC(C)(C)C2=O)on1` (configuration not stated), the INHIBITION was -28.9%.
In the case of `COc1ncccc1CNC(=O)c1ccco1` it was -16.5%.
`CCN1CCc2cc(-c3cncn3CCNC3CCS(=O)(=O)C3)ccc21` (configuration not stated): the INHIBITION is reported as 3.68%.
As to `CC(C)NC(=O)C1(Cc2ccccc2-c2cccs2)CCNC1` (configuration not stated), the INHIBITION was determined as 68.3%.
In the case of `COCC(=O)NCc1cc(=O)n2c(n1)CN(C)CCC2` it was -101%; in that of `O=C(NCc1cc[nH]n1)NCC(O)c1ccc(F)cc1` (configuration not stated), 3.65%; in that of `COc1cccc(Cl)c1-c1cc(CN)ccc1F`, 65.3%.
In the case of `Cc1ccc(C(=O)O)cc1CNC(=O)CN1CC[C@](C)(O)C(C)(C)C1` it was -0.0274%; in that of `CNS(=O)(=O)c1cccc(C(C)NCc2cccc(OC)c2)c1` (configuration not stated), 3.75%.
For `O=C(c1ccco1)N1CC[C@@H]2O[C@@H](COCCN3CCCC3)CC[C@@H]21`, the INHIBITION is recorded as -86.1%.
For the compound `COC(=O)NCCC(=O)NC(c1ccc(Cl)cc1)C(F)(F)F` (configuration not stated), the INHIBITION was 63.6%.
For the compound `c1cc(CNCc2cccc3c2OCCCO3)cc(Cn2cncn2)c1`, the INHIBITION is recorded as 48.9%.
On to `CCOC(=O)N1CC(=O)N(Cc2ccc(OC)cc2)CC(O)C1` (configuration not stated), for which the INHIBITION is -109%.
As for `COc1ccccc1CN1CCCCC1c1n[nH]cc1-c1cc(C)no1` (configuration not stated), the INHIBITION is recorded as 66.4%.
As for `CC[C@H](C)[C@H](NC(=O)c1ccc(-n2cnnn2)cc1)C(=O)OC`, the INHIBITION is -18.7%.
As to `CC(=O)N1CCCCC1c1nc(N)ncc1-c1ccccc1` (configuration not stated), the INHIBITION is given as -145%.
For `CCOc1ccnc(N2CCCN(c3nc(CC)ns3)CC2)n1`, the INHIBITION is listed as -63.7%.
In the case of `CCc1cc(C(=O)N2CCCC(Cc3ccc(NC)nn3)C2)on1` (configuration not stated) it was -89.6%; in that of `OC(CNC1CCOCC1)c1cccc(OCc2ccccc2)c1` (configuration not stated), 53.2%.
On to `CC(=O)c1cc(Br)cc(F)c1OCC(=O)NC(C)C`, for which the INHIBITION was -96.4%.
`N#Cc1cccnc1OC1CCN(S(=O)(=O)c2ccc(Br)cc2)CC1`: the INHIBITION is listed as -92.6%.
On to `CC(=O)N(Cc1ncc(C(C)C)o1)C1CCN(CCn2cccn2)C1` (configuration not stated), for which the INHIBITION is given as -150%.
For the compound `COc1ccc(-n2cccn2)cc1S(=O)(=O)N1C[C@H](C2CC2)[C@@H](N)C1`, the INHIBITION came to 58.9%.
Turning to `COC(=O)c1cccnc1N1CCC(Oc2cccc(F)c2)CC1`, the INHIBITION is reported as -23.9%.
To `O=C(c1cc(C2CC2)on1)N1CCCC(n2cncn2)C1` (configuration not stated) belongs -34.5%.
`CN1CCC(c2cncc(-c3cccc(Cl)c3)n2)CC1`: the INHIBITION is 54.5%.
For the compound `Cc1cccc(C(=O)N2C[C@@H]3OCCN(CCN4CCCC4)[C@@H]3C2)n1`, the INHIBITION is given as -112%.
Turning to `CCN1CCN(S(=O)(=O)c2cc(C)c(C)cc2Br)CC1`, the INHIBITION is listed as 28.4%.
`CC(NC(=O)NCCCn1cncn1)c1ccc(C(F)(F)F)cc1` (configuration not stated): the INHIBITION is reported as 57.2%.
For the compound `CCN(CC)C(CNS(=O)(=O)c1ccc(C(=O)NC)cc1)c1ccco1` (configuration not stated), the INHIBITION is -31.7%.
As for `Cc1cc(N2CCCN(Cc3ccc(C)o3)CC2)ccn1`, the INHIBITION is given as 35.2%.
Regarding `CS(=O)(=O)N1CC2(CCN(CC3CCCCC3)CC2)Cc2ccccc21`, the INHIBITION turned out to be 63.8%.
In the case of `c1ccc(-c2nc(CCNC3CCOC4(CCOCC4)C3)no2)cc1` (configuration not stated), the INHIBITION is given as -81.3%.
To `Cc1cnn(C2CN(CC(O)c3ccccc3)C2)c1` (configuration not stated) belongs 40.9%.
For the compound `O=C1CCC2(CCC(NCc3ccsc3)CC2)N1Cc1ccccc1` (configuration not stated), the INHIBITION is 65.3%.
To `OCC1CCC2(CC1)CN(Cc1ccsc1)Cc1ccccc1O2` (configuration not stated) belongs -50.7%; to `COCCN(CC1CC1)c1nc(CCN)nc2ccccc12`, 12.1%.
Turning to `CN(C)c1ncccc1CNC(=O)N1CCCC1CN1CCCC1` (configuration not stated), the INHIBITION is reported as -122%.
Take `CN(CCc1ccncc1)Cc1nccn1Cc1ccccc1`: the INHIBITION is 42.2%.
With `O=C(CN1C[C@@H]2CC[C@H]1CN(Cc1ccccn1)C2)NCc1cccs1`, the INHIBITION is listed as 68.4%.
Turning to `CCCc1nc(C[S+]([O-])Cc2cn3cccc(C)c3n2)no1` (configuration not stated), the INHIBITION was found to be -22%.
Turning to `CCN1CCCC(CNC(=O)CCc2ccc(OC)c(F)c2)C1` (configuration not stated), the INHIBITION stood at -71.6%.
As to `CC(C)NC(=O)c1sc2ccccc2c1C1CCC(CN)CC1` (configuration not stated), the INHIBITION is reported as 0.324%.
`CCN(CCO)Cc1ccc(Br)c2cccnc12`: the INHIBITION was 54.2%.
As to `CCn1cnnc1CNC(=O)c1cc(Cl)ccc1F`, the INHIBITION was determined as -20.1%.
Consider `CCCN1CCC(NCc2ccncc2)CC1`, for which the INHIBITION was -47.1%.
On to `COc1ccc(CNc2cnn(C)c(=O)c2Cl)cc1`, for which the INHIBITION is given as -21.1%.
Turning to `CS(=O)(=O)NCc1cc(=O)n2c(n1)CN(Cc1ccco1)CCC2`, the INHIBITION was -15.8%.
Turning to `c1ccc2c(c1)nnn2CCCNC1CCOC2(CCOCC2)C1` (configuration not stated), the INHIBITION is reported as -4.37%.
On to `COCCCNC(=O)Cc1nc(-c2ccncc2)n[nH]1`, for which the INHIBITION is listed as -95.8%.
As to `c1cnnc(N2CCCC2CNCc2cscn2)c1` (configuration not stated), the INHIBITION was determined as 35.8%.
On to `CCSc1ncc(-c2cc(C3CCC3)nc(N)c2C#N)cn1`, for which the INHIBITION is listed as -28.9%.
For `Cc1ccc(-c2cc(CN3CCc4cnc(C)nc4C3)on2)cc1`, the INHIBITION is on record as -29%.
With `Clc1ccc(CN2CCCC(Cn3cncn3)C2)c2ncccc12` (configuration not stated), the INHIBITION is 64.6%.
On to `COc1cc(CNCCc2cnn(C)c2)cc2c1OCO2`, for which the INHIBITION is -26.5%.
As for `Cc1ccc(NC(=O)CC2NC(N3CCc4ccccc43)=NC2=O)cc1` (configuration not stated), the INHIBITION was -135%.
In the case of `Cc1ccnn1CC(=O)N(C)Cc1cnn(-c2ccccc2)c1`, the INHIBITION is -96.8%.
To `CC(C)Oc1ncnc2c1CCN(Cc1cccs1)CC2` belongs -52.8%; to `Cc1nc2ccccc2nc1CN1CCCC1Cn1cncn1` (configuration not stated), 62.3%.
With `CCCN(C(=O)c1ccncc1)c1nc2c(s1)CCc1c-2cnn1C`, the INHIBITION was 55.6%.
With `CC(C)[C@H]1CN(C2Cc3ccccc3C2)C[C@@H]1NS(C)(=O)=O`, the INHIBITION was 34.6%.
Turning to `O=C(NCC1CC1)Nc1ccc(OCC(F)(F)F)nc1`, the INHIBITION was found to be 52.7%.
For the compound `Cc1ccc(CN(CCCn2ccnc2)Cc2cc(F)ccc2F)s1`, the INHIBITION was 68.8%.
In the case of `Cc1cccc(OCCNC(=O)CN2CCCC2c2noc(C)n2)c1` (configuration not stated) it was 31.6%.
To `COc1cccc2c1OCC(Cc1cc(C(=O)N3CCCC3)ccn1)C2` (configuration not stated) belongs -9.28%; to `CCc1ccc2nc(C)cc(C(=O)NC[C@@H]3CCNC[C@H]3O)c2c1`, -49.3%; to `CN1CCCC1CNC(=O)CCOc1ccc(Cl)cc1` (configuration not stated), 67.9%.
For `O=S1(=O)CCC(NCCn2cncc2-c2ccc3c(c2)CCCO3)C1` (configuration not stated), the INHIBITION is recorded as -91.4%.
Consider `CN1CCN(CCNC(=O)C(OC2CCCC2)c2ccccc2)CC1` (configuration not stated), for which the INHIBITION is recorded as 39.2%.
In the case of `CN(CCc1ncnn1C1Cc2ccccc2C1)C1CCS(=O)(=O)C1` (configuration not stated) it was -63.2%.
As for `Cn1cc(C2CCCN2Cc2csc(Cc3ccccc3)n2)cn1` (configuration not stated), the INHIBITION is 13.8%.
On to `CC(C)Oc1cccc(CN2CCC(c3n[nH]c4ncccc34)CC2)c1`, for which the INHIBITION is reported as -51.3%.
Take `CC(C)c1nccc(CN2CCCC(O)(CN3CCCC3)C2)n1` (configuration not stated): the INHIBITION came out at -69.7%.
Consider `Cc1noc(C)c1CN(C)C(=O)NC1CCN(C2CC2)CC1`, for which the INHIBITION was -155%.
With `CC(C)c1cc(C(=O)N2CCOC3(CCCC3)C2)no1`, the INHIBITION was -111%.
As for `O=C(NCc1cc(Br)cs1)Nc1cn[nH]c1`, the INHIBITION was found to be -116%.
In the case of `Cc1ocnc1C(=O)N1CCCC1c1ccc(C(=O)N2CCSCC2)s1` (configuration not stated) it was -154%; in that of `CCOCCNc1nc(C2CCCC2)nc2c1cnn2C`, -129%; in that of `Clc1cccc(N2CCC(NCc3cc[nH]n3)C2)c1` (configuration not stated), -39.8%.
For `Cn1ccc(C(=O)NC2CCC23CCN(Cc2ccc(F)cc2)CC3)c1` (configuration not stated), the INHIBITION is given as 39.9%.
Take `CN(C)c1nccc(C2CN(c3ccccc3)CCO2)n1` (configuration not stated): the INHIBITION is recorded as -40.1%.
Regarding `Cc1cc(CNC(=O)NCC(O)c2cccc(C(F)(F)F)c2)no1` (configuration not stated), the INHIBITION is listed as -34.1%.
For the compound `CC(C)Oc1ncnc2c1CCN(Cc1ccoc1)CC2`, the INHIBITION was 31.6%.
